“And” between values parts separate entries of the source, which are not always exact repeats. Identical values can stand only once. Inconclusive results are not listed. A number with no mark means an inactive call. The source made the active and inactive calls. Calls come from the whole dose curve; as a rule, active = well fitted curve in the direction sought with a large enough effect; inconclusive = small, poorly fitted or top-dose-only effect, or another doubt; inactive = no such curve, though single readings can be large or run the other way.
test: qHTS Assay for Identifying Gametocytocidal Compounds (AID 743244);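 for max response: actives lower the fluorescent signal which means gametocytes are killed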; conditions: P. falciparum 3D7 stage III-V gametocytes, alamarBlue, 72 h; max response: hits give low values
Summary of the method: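 Compounds are pinned into medium, gametocytes (stage III–V, 3D7, 20,000 cells/well) added, and plates held 72 h at 37 °C in 5% CO2. AlamarBlue follows for 24 h before fluorescence reading.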
% is set by controls: 0 for no effect and ±100 for the full control effect; potency is the fitted concentration of half-maximal effect.

Row | SMILES | max response | Potency
1 | CCOc1ccc(NS(=O)(=O)c2ccc(N)cc2)nn1 | 42.3% | 
2 | CC(Cc1ccccc1)NCCn1cnc2c1c(=O)n(C)c(=O)n2C (stereo unspecified) | -2.49% | 
3 | COc1cccc(C(=O)CCN[C@@H](C)[C@H](O)c2ccccc2)c1 |  | 31.6 µM (active)
4 | CC(C)NC(C)C | 15.3% | 
5 | CCN[C@@H](C)Cc1ccccc1 | -4.1% | 
6 | COc1cc(CC(C)N)cc(OC)c1OC (stereo unspecified) | 4.71% | 
7 | Nc1nc(N)nc(NC2CC2)n1 | -8.01% | 
8 | COP(=S)(OC)Oc1ccc(SC)c(C)c1 | -2.21% | 
9 | CCN[C@H](C)Cc1cccc(C(F)(F)F)c1 | 16.7% | 
10 | CC(=O)NC1CCSC1=O (stereo unspecified) | -2.2% and 7.47% | 
11 | COc1c2c(cc3c1OCO3)CCN(C)C2 | 7.33% | 

From PubChem BioAssay (NCATS)
